Only some compounds are listed: those with a hit (about 8% of all), similar ones and a draw of the others.
SW480 rereplic: induces DNA re-replication in SW480 colon adenocarcinoma cells. SW480 DNA re-replication, Hoechst DNA content imaging, 48 h. Potency, µM (series often up to 46.1 µM), for the others: top-dose re-replication activation, most hits filed as activators. 340,000 tested, 1.8% active. AID 624297; further: % of control where 0% means no effect; nearly all actives have a fitted effect of over 55% in size
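Image-based read-out: total Hoechst fluorescence of nuclei (405 nm excitation, 500-530 nm emission), with hits raising the fraction of high-intensity nuclei. SW480 colon cells incubated 48 hr with compounds at 37 C.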
KB-V1 cytotox: KB-V1 MDR subline cytotoxicity; Potency, µM (highest dose often 46.1 µM), usual class: cytotoxic; AID 1347076; KB-V1 MDR cells viability, CellTiter-Glo, 72 h; 400,000 tested, 3.4% active; further: on the % scale 0 is the no-effect control and ±100 the full control effect; nearly all actives have a fitted effect of over 60% in size
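Drug-selected KB-V1 cells, grown in DMEM lacking phenol red with 10% FBS, receive compound titrations; after three days at 37 degrees C, surviving cell ATP is quantified by CellTiter-Glo luminescence and responses normalized and curve-fitted.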
KB-3-1 cytotox: kills parental KB-3-1 adenocarcinoma cells; 400,000 tested, 1.4% active; KB-3-1 viability, CellTiter-Glo ATP luminescence, 72 h; Potency, µM (titrated, usually from 46.1 µM), most hits filed as cytotoxic; further: on the % scale 0 is the no-effect control and ±100 the full control effect; nearly all actives have a fitted effect of over 60% in size
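Parental KB-3-1 adenocarcinoma cells in phenol-red-free DMEM with 10% FBS were pin-treated with compounds at several concentrations, incubated 72 h at 37 °C, and viability read by CellTiter-Glo luminescence; concentration-effect curves were fitted after normalization.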
MCF10A rereplic: inducers of DNA re-replication in MCF 10A breast cells | MCF 10A DNA re-replication, Hoechst nuclear intensity, 48 h | Potency, µM (top dose mostly 46.1 µM), for inactives: at the top dose activity, positive = re-replication, hits mostly activators | 350,000 tested, 2.9% active | AID 624296; further: % of control where 0% means no effect; nearly all actives have a fitted effect of over 50% in size
HT1080NT lethal: kills 2HG-producing HT-1080-NT fibrosarcoma cells; HT-1080-NT fibrosarcoma viability, CellTiter-Glo ATP luminescence, 48 h; Potency, µM (top dose mostly 46.1 µM), for inactives: top-dose activity, negative = less viability, most hits filed as cytotoxic; 360,000 tested, 1.6% active; AID 686970;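 further: NT is the 2HG producing partner of a matched IDH1 knockdown line; 0% = DMSO-treated cells and -100% = media-only wells without cells; nearly all actives have a fitted effect of over 55% in size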
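Compounds were tested in concentration-response format on HT-1080-NT cells for 48 hours at 37 degrees C. Cell viability came from CellTiter-Glo luminescence; curves were classified by r2, response magnitude and activity.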
HT1080 IDH1KD tx: HT-1080 IDH1 knockdown cell toxicity (counter line). HT-1080 IDH1 knockdown viability, ATP luminescence, 48 h. Potency, µM (top dose mostly 46.1 µM), for inactives: at the top dose activity, negative = toxicity, most hits filed as cytotoxic. 360,000 tested, 2% active;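 further: 0% = DMSO wells and -100% = cell-free medium wells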
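After a 2 h attachment period, IDH1KD HT-1080 cells took pin-transferred compound for 48 h at 37 °C; ATP-based luminescence after 10 min room-temperature reagent incubation reported viability.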
An asterisk follows results filed as active; i = inactive; ? = inconclusive; / = not tested or not shown; [ ] = another dose, or the depositor's remark. The call rests on the fitted dose curve; in most records, active means well fitted curve in the direction sought with a large enough effect; inconclusive means small, poorly fitted or top-dose-only effect, or another doubt; inactive means no such curve, though single readings can be large; an effect the other way counts as inactive or inconclusive. Potency means the concentration at half of the fitted maximal effect.

SMILES	SW480 rereplic	KB-V1 cytotox	KB-3-1 cytotox	MCF10A rereplic	HT1080NT lethal	HT1080 IDH1KD tx
CCc1ccccc1NC(=O)CN(C)C(=O)CSc1nnc(Nc2ccc(C)cc2)s1	-51%	15µM*	i	-36%	-8%	0%
C=CCn1c(SCC(=O)c2[nH]c(C)c(C(=O)OC)c2C)nc2scc(-c3ccc(OC)c(OC)c3)c2c1=O	-3%	6.5µM*	4.1µM*	?	1%	7%
Cc1ccc(NC(=O)/C=C/c2ccc([N+](=O)[O-])s2)cc1	8.2µM*	?	?	5.8µM*	?	?
CCN(Cc1ccccc1)c1ccc(/C=N/NS(=O)(=O)c2cccc([N+](=O)[O-])c2)cc1	0%	16µM*	i	?	-10%	-2%
COC(=O)c1ccc2nc(Nc3nc4c(F)cc(F)cc4s3)sc2c1	0.23µM*	i	?	2.3µM*	-10%	-5%
CCc1ccc(-c2cc(C(F)(F)F)n3nc(C(=O)Nc4c(C)nn(Cc5ccccc5C)c4C)cc3n2)s1	2.6µM*	i	i	?	1%	-1%
C#CCOCCOCCOCCNc1nc(N2CCN(C(=O)CCCCCCCCCCNC(=O)[C@H](CCCCN)n3cc(C[C@@H](C)CC)nn3)CC2)nc(N2CCN(C(=O)CCCCCCCCCCNC(=O)[C@H](CCCN=C(N)N)n3cc(C[C@@H](C)CC)nn3)CC2)n1	2%[9.22 µM]	i	i	16µM*	?	?
Cc1noc(C)c1COc1ccc(CC(=O)NCCc2ccccn2)cc1	-9%	i	i	4%	?	13%
CCc1nc(SCc2nc3ccccc3[nH]2)c2oc3ccccc3c2n1	25%	3.3µM*	i	?	?	?
Cc1ccc(N(CCCCN2C(=O)c3ccccc3C2=O)C(=O)c2cccc([N+](=O)[O-])c2)cc1	9%	18µM*	i	20%	-9%	-19%
CCCN1CNc2c(c(=O)[nH]c(=S)n2CCc2c(C)cccc2C)C1	/	/	/	/	18%	4%
Cc1ccc(C)c(Cn2nnc3c(=O)[nH]c(C(=O)NCc4ccco4)nc32)c1	19%	?	i	37%	14%	-21%
CC(C)[C@H](N)C(=O)N[C@H]1CCC2C3CC=C4C[C@@H](O)CC[C@]4(C)C3CC[C@@]21C (stereo not given in full)	/	i	i	/	18µM*	?
Cc1ccc(NC(=O)CSc2nc3ccccc3c(=O)n2CCCN2CCCCC2)cc1Cl	-3%	?	i	23µM*	23µM*	?
COc1ccc2nc(N3CCCC3)c(C#N)cc2c1	?	13µM*	i	?	18%	7%
CC[C@H]1OC(=O)[C@H](C)C(=O)[C@H](C)[C@@H](OC2O[C@H](C)C[C@H](N(C)C)[C@@H]2O)[C@@](C)(OC)C[C@@H](C)C(=O)[C@@H](C)C2N(CCCCn3cnc(-c4cccnc4)c3)C(=O)O[C@@]21C (stereo not given in full)	0%	/	/	25%	/	/
CC(=O)c1ccc(-n2c(SCC(=O)c3c[nH]c4ccccc34)nc3ccccc3c2=O)cc1	-5%	i	i	4%	-23%	?
C/C=C/C=C/C(=O)OC(C)C(=O)Nc1cc([N+](=O)[O-])ccc1OC (stereo not given)	0%	i	i	0%	-14%	-12%
O=C(NCc1cccs1)C1CCN(C(=O)N2CCOc3ccccc32)CC1	/	i	i	/	/	/
CN(C)S(=O)(=O)c1ccc(Cl)c(NC(=O)CSc2nc3c(cc2C#N)C(=O)CCC3)c1	2.6µM*	10µM*	i	?	10%	-6%
O=C(Nc1cccnc1)c1cc(-c2cccc(Br)c2)nc2ccccc12	3%	10µM*	i	?	-6%	-2%
CCCCN(C(=O)c1ccc(C)c(S(=O)(=O)N2CCOCC2)c1)c1c(N)n(CCCC)c(=O)[nH]c1=O	-1%	i	i	3%	?	3%

Assay outcomes (PubChem)
